Laboratory results taken from PubChem BioAssay (NCATS).
Results filed as inconclusive are left out. Activity calls are given as the source filed them. The call rests on the fitted dose curve; in most records, active means well fitted inhibition curve with a large enough effect; inconclusive means small, poorly fitted or top-dose-only effect; inactive means no such curve, though single readings can be large or run the other way.

Assay: Primary qHTS for small molecule stabilizers of the endoplasmic reticulum resident proteome: Secreted ER Calcium Modulated Protein (SERCaMP) assay (AID 1508630)
Settings: SH-SY5Y GLuc-SERCaMP (Gaussia luciferase released on ER calcium loss) secretion, thapsigargin, luminescence; series mostly up to 38.4 µM
How it was run: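 The SH-SY5Y reporter protocol was run at 3 concentrations up to 38.3 uM (primary) or 11 concentrations (follow-up): 16 h compound, 100 nM thapsigargin for 4 h, then extracellular luciferase luminescence.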

Potency, inactive:
COc1ccc(/C=C2\NC(=O)[C@@H]3Cc4ccccc4CN3C2=O)cc1
COc1cc2c(cc1OC)OC(C)(C)C=C2
COc1cc(=O)n(C)c2c(OCC3OC(C)(C)OC3(C)C)cccc12 (stereo not given)
C=C(C)C(=O)OC[C@@H]1CCC[N@+]2(C)CCCCC12 (stereo not given in full)
C=C[C@@H](C1=CC(=O)C(OC)=C(OC)C1=O)c1ccccc1
CCOC(=O)c1ncc2[nH]c3cccc(OC(C)C)c3c2c1C
CC(C)C1NC(C(=O)O)Cc2c1[nH]c1ccccc21 (stereo not given)
C/C=C(\C)C(=O)O[C@H]1C[C@@]2(C)CCC(C(C)C)C2(O)CC[C@@]1(C)O (stereo not given in full)
COc1c2c(cc3c1C(CC(=O)c1c(O)c(OC)c4occc4c1OC)[N+](C)(C)CC3)OCO2 (stereo not given)
CN[C@H]1CCc2cc(OC)c(OC)c(OC)c2-c2ccc(N[C@@H]3CCCCNC3=O)c(=O)cc21
COc1ccc(-c2cc3ccccc3c(=O)o2)cc1
Cc1cc(O)c(C)c2c1CC[C@H]1[C@H](C)C(=O)O[C@H]21
COc1cc2c(cc1OC)-c1cc3cc(OC)c(OC)cc3c(=O)n1CC2
Nc1nc(=S)c2ncn([C@@H]3O[C@H](CO)[C@@H](O)[C@H]3O)c2[nH]1
C[C@]12CCC(=O)C=C1CCC1C3CC[C@](O)(C(=O)CO)[C@@]3(C)CC3OC312 (stereo not given in full)
CC(C)(O)[C@@H]1CCC[N+]2(C)CCCC[C@H]12 (stereo not given in full)
CC1=C2C(=CO[C@H](C)[C@H]2C)C(=O)C(C(=O)O)=C1O
C/C=C/c1ccc2oc(-c3ccc(O)cc3)c(C)c2c1
COc1ccc(C2c3cc(OC)c(OC)cc3Cc3c4cc(OC)c(OC)cc4cc[n+]32)cc1OC (stereo not given)
CC(=O)OC[C@@]1(O)C[C@@]23CC[C@@H]4c5ccoc5CC[C@@]4(C)[C@@H]2CCC1C3
COc1ccc([C@H]2c3cc(OC)c(OC)cc3C[C@@H](C)[C@@H]2C)cc1OC
COc1cccc(C(=O)CC2c3c(c(Br)c4c(c3OC)OCO4)CCN2C)c1 (stereo not given)
COc1cc2c(cc1OC)C(C(=O)c1ccc(OC)c(OC)c1O)=NCC2
CC1=CC2C(C)(C)CC(=O)C[C@]2(C)CC1COc1ccc2c(c1)CC(=O)C=C2 (stereo not given in full)
Cn1c2c(c(=O)c3ccccc31)C[C@@H](O)C(C)(C)O2
C[C@@H](CN(C)C[C@H]1C(=O)O[C@@H]2C[C@@]3(C)CCC[C@]4(CO4)C3CC21)[C@H](O)c1ccccc1 (stereo not given in full)
COc1cccc2c(=O)c3ccoc3n(C)c12
COc1cc(C/C=C\c2ccccc2)c(OC)cc1O
COc1cc(CCNC(C)=O)c(C(=O)/C=C/c2cccc(OC)c2OC)cc1OC
CC(C)=CCC1=C(O)[C@](O)(CC=C(C)C)C(=O)C(C(=O)CC(C)C)=C1O
COc1ccc(/C=C/c2cc(OC)c(OC)cc2CC[N+](C)(C)C)cc1
O=C(O)c1c(C(=O)O)c2ccccc2[nH]c1=O
COc1ccc(C(=O)N(O)c2ccccc2)cc1
CN(C)CCc1cc2c(c3c1ccc1ccccc13)OCO2
COc1c(C2=CC(=O)N(C)C2=O)c2c(n1C)C(=O)c1ccccc1C2=O
C/C=C/c1ccc(OC(C)[C@@H](O)c2ccc(O)c(OC)c2)c(OC)c1 (stereo not given in full)
C=C[C@]1(C)Cc2occ(C)c2C[C@H]1C(=C)C(=O)O
C/C(N[C@@H]1CSCC1O)=C1/C(=O)CC2[C@@H]1C2(C)C (stereo not given in full)
C[C@H]1OC(=O)CC[C@@H]2[C@]1(C)CCC1[C@@]2(C)CC[C@@]2(C)C3CC(C)(C)CC[C@]3(CO)CC[C@]12C (stereo not given in full)
O=C1N[C@@H](Cc2c[nH]c3ccccc23)C(=O)N[C@H]1Cc1c[nH]c2ccccc12
